Experimental findings from PubChem BioAssay are described below.

Potency and affinity values are given separately. Calls of active or inactive are those of the source.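 How the source made its calls, unless noted: active means fitted dose curve reaches 40% lysis signal rise at or below the highest valid concentration tested for that sample; inconclusive means flat fit between 30% and 70%, or poor curve fit; inactive means signal falls, stays flat within 30%, or no crossing.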

The nature of one assay: C. neoformans lysis by adenylate kinase leakage – AK release luminescence, cherry-picks, dose response (AID 687000).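 Further: luminescent detection of adenylate kinase leaking from lysed yeast; 0% = median neutral control signal and 100% = double that signal.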 The note with it: 4 h, 100% = twice the neutral-control signal; series mostly up to 15 µM; lysis activity: at the top concentration.
As to `CC(C)Sc1nc2ncnc(N)c2[nH]1`, the “lysis activity” value was -8.78% (inactive).
In the case of `C[C@@H]1CCCCO[C@H](CN(C)Cc2ccccc2)[C@H](C)CN([C@@H](C)CO)C(=O)c2cc(NS(=O)(=O)c3cccs3)ccc2O1`, the “lysis activity” value is 1.39% (inactive).
On to `CC(C)NC(=O)Nc1ccc2c(c1)C(=O)N([C@@H](C)CO)C[C@@H](C)[C@@H](CN(C)C(=O)NC1CCCCC1)OCCCC[C@H](C)O2`, for which the “lysis activity” value is -12.4% [at 7.5 µM] (inactive).
`CN1c2ccc(-c3ccc(F)cc3)cc2[C@@H]2[C@@H](CCN2C(=O)C2CCOCC2)[C@@H]1CO`: the “lysis activity” value is 4.16% (inactive).
With `Cc1cccc(OCC(=O)NCc2ccc(F)cc2)c1`, the “lysis activity” value was -19.4% (inactive).
In the case of `CNC[C@@H]1Oc2ccc(NS(=O)(=O)c3ccc(Cl)cc3)cc2C(=O)N([C@H](C)CO)C[C@H]1C`, the “lysis activity” value is 12.9% (inactive).
For `CC(=O)N[C@H]1CC[C@H](CCNC(=O)C2CCC2)O[C@@H]1CO`, the “lysis activity” value was 31.1% (inactive).
Regarding `Cc1ccccc1NC(=O)C1CCC(=O)N1` (stereo not given), the “lysis activity” value is 10.6% (inactive).
Take `CCC(=O)N1[C@H](CO)[C@@H](c2ccc(-c3cccnc3)cc2)[C@@H]1CN(C)C(C)=O`: the “lysis activity” value was -0.035% (inactive).
As for `Cc1cc(C)c(NC(=O)CN(C2CCCCC2)C2CCCCC2)c(C)c1`, the “lysis activity” value is -27.2% (inactive).
As to `CCNC(=O)C[C@H]1CC[C@@H](NC(=O)NC2CCCCC2)[C@H](CO)O1`, the “lysis activity” value is 8.16% (inactive).
For the compound `C[C@H]1CN([C@@H](C)CO)C(=O)Cc2cc(NS(=O)(=O)c3cn(C)cn3)ccc2O[C@@H]1CN(C)Cc1ccc(Oc2ccccc2)cc1`, the “lysis activity” value is -3.89% (inactive).
For the compound `CCOc1cc(CNC)ccc1OCC(=O)NC(C)(C)C`, the “lysis activity” value was -14.6% (inactive).
In the case of `O=C(CSc1ncnc2c1cnn2-c1ccccc1)NCC1CCCO1` (stereo not given), the “lysis activity” value is 2.36% (inactive).
Turning to `COc1ccc(C2CC(c3cccs3)=NN2C(=O)c2ccco2)cc1OC` (stereo not given), the “lysis activity” value is 4.54% (inactive).
In the case of `CCC(=O)N1CCCC1(C)C(=O)Nc1ccc(C)c(C)c1` (stereo not given), the outcome was inactive.
In the case of `C[C@@H]1CN([C@H](C)CO)C(=O)c2cccc(NC(=O)c3ccncc3)c2O[C@H]1CN(C)C(=O)Nc1ccc(C(F)(F)F)cc1`, the “lysis activity” value is 12.9% (inactive).
The same measure, in the same setting: the result for `CC(C)COc1ccc(CNC(=S)NCc2ccccc2)cc1` reads 14.5% (inactive); that for `CC(C)C(=O)N1CCC1(C)C(=O)Nc1ccccc1C(C)(C)C` (stereo not given), 2.38% [at 23.5 µM] (inactive).
Turning to `CO[C@H]1CC[C@@H]2CCOc3c(C#N)cccc3C(=O)N(C)C[C@@H](OC)[C@@H](C)C(=O)N(C)C[C@@H]1O2`, the “lysis activity” value was -4.88% (inactive).
For the compound `CC(C)c1ccc(OCC(=O)NC(C)c2ccccc2)cc1` (stereo not given), the “lysis activity” value was -9.96% (inactive).
The same measure, in the same setting: the result for `COc1ccc(NC(=O)CSc2ncnc3c2cnn3CCc2ccccc2)cc1` reads -11.5% (inactive); that for `Cc1cccc(C)c1NC(=S)NN(Cc1ccccc1)c1ccccc1`, 5.54% (inactive); that for `CCC(C)(C(=O)Nc1ccccc1C)N(C(=O)CNC(C)=O)c1ccccc1C` (stereo not given), -2.29% (inactive).
On the same count and under the same terms, the result for `CC(C)N1C(=O)C2(OCCCO2)c2cc(Br)ccc21` reads -11.1% (inactive).
Still for that read-out and setting: the result for `COc1ccc(CN(C)C[C@H]2Oc3ccc(NS(C)(=O)=O)cc3CC(=O)N([C@@H](C)CO)C[C@H]2C)cc1` reads 0.984% (inactive); that for `CC12CC3CC(C)(C1)CC(C(=O)NC(=S)N1CCCCC1)(C3)C2`, 3.12% (inactive).
In the case of `CCc1ccc(C(=O)NC(=S)Nc2ccccc2N2CCOCC2)cc1`, the “lysis activity” value is -14.5% (inactive).
In the case of `O=C(C[C@@H]1CC[C@@H]2[C@H](COC[C@@H](O)CN2C(=O)Nc2ccc(Cl)cc2)O1)NC1Cc2ccccc2C1`, the “lysis activity” value is -44.8% (inactive).
As to `Cc1ccc(N(C(=O)C2CCC(=O)N2)C2(C(=O)NC3CCCC3)CCCCC2)cc1` (stereo not given), the “lysis activity” value is 13.4% (inactive).
Regarding `O=C(NC[C@H]1[C@H](c2ccccc2)[C@H](CO)N1C(=O)Cc1cccnc1)C1CCC1`, the “lysis activity” value is -2.96% (inactive).
Take `CO[C@@H]1CN(C)C(=O)c2cc(NC(=O)C3CCOCC3)ccc2OC[C@H](C)NC[C@@H]1C`: the “lysis activity” value is -9.03% (inactive).
Regarding `CC(=O)N[C@H]1CC[C@@H](CCNC(=O)C2CCC2)O[C@H]1CO`, the “lysis activity” value was -2.67% (inactive).
Still for that read-out and setting: the figure for `Cc1ccccc1N(CC(=O)NCCSC1CCCCC1)S(=O)(=O)c1ccccc1` is -9.29% (inactive).
Still for that read-out and setting: the result for `Cc1ccc(OCC(=O)NC(C)c2ccccc2)cc1` (stereo not given) reads 0.954% (inactive); that for `CCOC(=O)CSc1ncnc2c1cnn2-c1ccc(Cl)cc1`, -38.1% (inactive).
Regarding `CCN1C(=S)N[C@@H](c2cccc(F)c2)C(C(=O)OC)=C1C`, the “lysis activity” value is -5.79% (inactive).
`O=C(c1cccc(F)c1)N1C[C@H]2[C@@H](c3ccccc31)[C@@H](CO)N2Cc1cocn1`: the “lysis activity” value was 9.85% (inactive).
Still for that read-out and setting: the result for `CC(=O)N1[C@H](CO)[C@H](c2ccc(-c3ccccc3)cc2)[C@@H]1CNC(=O)C1CC1` reads -18.2% (inactive); that for `CCN(CC)CC(=O)N(CC(=O)Nc1c(C)cc(C)cc1C)C1CCCCC1`, -12.1% (inactive).

The next assay is described as follows: viability loss in HepG2 hepatoma cells – cell-based, cherry-picks, set 2, cytotoxicity control, dose response (AID 687002;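 active means a dose-response fit showing signal loss, with half-maximal concentration no higher than twice the top tested dose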). The note with it: ATP luminescence (CellTiter-Glo), 48 h; series mostly up to 26 µM; activity change, negative = cytotoxicity: at the top concentration.
Turning to `CC(C)Sc1nc2ncnc(N)c2[nH]1`, the “activity change, negative = cytotoxicity” value was -13.9% (inactive).
As to `C[C@@H]1CCCCO[C@H](CN(C)Cc2ccccc2)[C@H](C)CN([C@@H](C)CO)C(=O)c2cc(NS(=O)(=O)c3cccs3)ccc2O1`, the “activity change, negative = cytotoxicity” value is -0.718% (inactive).
On the same count and under the same terms, the figure for `CC(C)NC(=O)Nc1ccc2c(c1)C(=O)N([C@@H](C)CO)C[C@@H](C)[C@@H](CN(C)C(=O)NC1CCCCC1)OCCCC[C@H](C)O2` is 1.23% [at 23.5 µM] (inactive).
Same read-out and setting: the figure for `CN1c2ccc(-c3ccc(F)cc3)cc2[C@@H]2[C@@H](CCN2C(=O)C2CCOCC2)[C@@H]1CO` is 10.6% (inactive).
With `Cc1cccc(OCC(=O)NCc2ccc(F)cc2)c1`, the “activity change, negative = cytotoxicity” value is -8.08% (inactive).
For `CNC[C@@H]1Oc2ccc(NS(=O)(=O)c3ccc(Cl)cc3)cc2C(=O)N([C@H](C)CO)C[C@H]1C`, the “activity change, negative = cytotoxicity” value is 2.29% (inactive).
Still for that read-out and setting: the figure for `CC(=O)N[C@H]1CC[C@H](CCNC(=O)C2CCC2)O[C@@H]1CO` is -0.941% (inactive); for `Cc1ccccc1NC(=O)C1CCC(=O)N1` (stereo not given) it is -9.99% (inactive); for `CCC(=O)N1[C@H](CO)[C@@H](c2ccc(-c3cccnc3)cc2)[C@@H]1CN(C)C(C)=O` it is -8.59% [at 23.5 µM] (inactive).
With `Cc1cc(C)c(NC(=O)CN(C2CCCCC2)C2CCCCC2)c(C)c1`, the “activity change, negative = cytotoxicity” value was 5.2% (inactive).
Regarding `CCNC(=O)C[C@H]1CC[C@@H](NC(=O)NC2CCCCC2)[C@H](CO)O1`, the “activity change, negative = cytotoxicity” value is 11.3% (inactive).
Same read-out and setting: the result for `C[C@H]1CN([C@@H](C)CO)C(=O)Cc2cc(NS(=O)(=O)c3cn(C)cn3)ccc2O[C@@H]1CN(C)Cc1ccc(Oc2ccccc2)cc1` reads 8.88% (inactive); that for `CCOc1cc(CNC)ccc1OCC(=O)NC(C)(C)C`, 5.29% (inactive); that for `O=C(CSc1ncnc2c1cnn2-c1ccccc1)NCC1CCCO1` (stereo not given), 19.5% (inactive).
In the case of `COc1ccc(C2CC(c3cccs3)=NN2C(=O)c2ccco2)cc1OC` (stereo not given), the “activity change, negative = cytotoxicity” value is -2.37% (inactive).
For `CCC(=O)N1CCCC1(C)C(=O)Nc1ccc(C)c(C)c1` (stereo not given), the outcome was inactive.
Regarding `C[C@@H]1CN([C@H](C)CO)C(=O)c2cccc(NC(=O)c3ccncc3)c2O[C@H]1CN(C)C(=O)Nc1ccc(C(F)(F)F)cc1`, the “activity change, negative = cytotoxicity” value was -2.45% [at 23.5 µM] (inactive).
For `CC(C)COc1ccc(CNC(=S)NCc2ccccc2)cc1`, the “activity change, negative = cytotoxicity” value was -1.02% (inactive).
`CC(C)C(=O)N1CCC1(C)C(=O)Nc1ccccc1C(C)(C)C` (stereo not given): the “activity change, negative = cytotoxicity” value was -7.32% [at 38 µM] (inactive).
Still for that read-out and setting: the result for `CO[C@H]1CC[C@@H]2CCOc3c(C#N)cccc3C(=O)N(C)C[C@@H](OC)[C@@H](C)C(=O)N(C)C[C@@H]1O2` reads -6.09% (inactive); that for `CC(C)c1ccc(OCC(=O)NC(C)c2ccccc2)cc1` (stereo not given), 0.949% (inactive); that for `COc1ccc(NC(=O)CSc2ncnc3c2cnn3CCc2ccccc2)cc1`, -14.2% (inactive).
In the case of `Cc1cccc(C)c1NC(=S)NN(Cc1ccccc1)c1ccccc1`, the “activity change, negative = cytotoxicity” value was 5.25% (inactive).
Regarding `CCC(C)(C(=O)Nc1ccccc1C)N(C(=O)CNC(C)=O)c1ccccc1C` (stereo not given), the “activity change, negative = cytotoxicity” value was -5.06% (inactive).
Still for that read-out and setting: the result for `CC(C)N1C(=O)C2(OCCCO2)c2cc(Br)ccc21` reads 39.9% (inactive); that for `COc1ccc(CN(C)C[C@H]2Oc3ccc(NS(C)(=O)=O)cc3CC(=O)N([C@@H](C)CO)C[C@H]2C)cc1`, 11.4% (inactive); that for `CC12CC3CC(C)(C1)CC(C(=O)NC(=S)N1CCCCC1)(C3)C2`, 10% (inactive).
The same measure, in the same setting: the result for `CCc1ccc(C(=O)NC(=S)Nc2ccccc2N2CCOCC2)cc1` reads 7.94% (inactive).
As to `O=C(C[C@@H]1CC[C@@H]2[C@H](COC[C@@H](O)CN2C(=O)Nc2ccc(Cl)cc2)O1)NC1Cc2ccccc2C1`, the “activity change, negative = cytotoxicity” value is -1.31% (inactive).
Same read-out and setting: the figure for `Cc1ccc(N(C(=O)C2CCC(=O)N2)C2(C(=O)NC3CCCC3)CCCCC2)cc1` (stereo not given) is -5.81% (inactive); for `O=C(NC[C@H]1[C@H](c2ccccc2)[C@H](CO)N1C(=O)Cc1cccnc1)C1CCC1` it is -7.72% (inactive); for `CO[C@@H]1CN(C)C(=O)c2cc(NC(=O)C3CCOCC3)ccc2OC[C@H](C)NC[C@@H]1C` it is -10.9% [at 23.5 µM] (inactive).
The same measure, in the same setting: the figure for `CC(=O)N[C@H]1CC[C@@H](CCNC(=O)C2CCC2)O[C@H]1CO` is -3.91% (inactive); for `Cc1ccccc1N(CC(=O)NCCSC1CCCCC1)S(=O)(=O)c1ccccc1` it is 3.32% [at 12 µM] (inactive).
The same measure, in the same setting: the result for `Cc1ccc(OCC(=O)NC(C)c2ccccc2)cc1` (stereo not given) reads -3.42% (inactive); that for `CCOC(=O)CSc1ncnc2c1cnn2-c1ccc(Cl)cc1`, -0.892% (inactive); that for `CCN1C(=S)N[C@@H](c2cccc(F)c2)C(C(=O)OC)=C1C`, -0.231% (inactive).
Take `O=C(c1cccc(F)c1)N1C[C@H]2[C@@H](c3ccccc31)[C@@H](CO)N2Cc1cocn1`: the “activity change, negative = cytotoxicity” value was 13.2% (inactive).
Take `CC(=O)N1[C@H](CO)[C@H](c2ccc(-c3ccccc3)cc2)[C@@H]1CNC(=O)C1CC1`: the “activity change, negative = cytotoxicity” value was -13% (inactive).
As for `CCN(CC)CC(=O)N(CC(=O)Nc1c(C)cc(C)cc1C)C1CCCCC1`, the “activity change, negative = cytotoxicity” value is 2.19% (inactive).
